We go through eight compounds from PubChem BioAssay (Tox21).

A short description of experiment [1]: Nuclear factor erythroid 2-related factor 2/antioxidant responsive element (Nrf2/ARE) small molecule agonists: qHTS cell viability counter screen in human keratinocytes (AID 1919968; active = well fitted curve in the direction sought with a large enough effect in the repeat runs; an effect the other way counts as inactive or inconclusive; also: nearly all actives have a fitted effect of over 55% in size). Summed up: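 Stably transfected HaCaT (KeratinoSens), 1,500/well. Test agents in DMSO were applied for 23 h, 37 C/5% CO2. CellTiter-Fluor was incubated 1 h before the fluorescence read.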
In general terms: qHTS replaces the single test concentration by a dilution series.

Experiment [2] is described as follows: Nuclear factor erythroid 2-related factor 2/antioxidant responsive element (Nrf2/ARE) small molecule agonists: luciferase reporter gene qHTS assay in human keratinocytes (AID 1919969). Also: nearly all actives have a fitted effect of over 35% in size. A general note: Reporter assays use an easily measured gene product as a stand-in for the process of interest.
The target of experiment [3] is Gonadotropin-releasing hormone receptor (Homo sapiens) (UniProt P30968). The experiment is described as follows: Human gonadotropin-releasing hormone receptor (GnRHR) small molecule agonists, calcium flux assay in GnRHR-HEK293 cells (AID 1920063). Also: nearly all actives have a fitted effect of over 35% in size. In short, it runs like this: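 Stable human GnRHR HEK293 line. 18 h plating, then calcium dye for 1 h at 37 C. Agonist-mode compound addition from DMSO stocks; fluorescence monitored 3 min.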
Gonadotropin-releasing hormone receptor (Homo sapiens), sequence (P30968 whole entry, looked up): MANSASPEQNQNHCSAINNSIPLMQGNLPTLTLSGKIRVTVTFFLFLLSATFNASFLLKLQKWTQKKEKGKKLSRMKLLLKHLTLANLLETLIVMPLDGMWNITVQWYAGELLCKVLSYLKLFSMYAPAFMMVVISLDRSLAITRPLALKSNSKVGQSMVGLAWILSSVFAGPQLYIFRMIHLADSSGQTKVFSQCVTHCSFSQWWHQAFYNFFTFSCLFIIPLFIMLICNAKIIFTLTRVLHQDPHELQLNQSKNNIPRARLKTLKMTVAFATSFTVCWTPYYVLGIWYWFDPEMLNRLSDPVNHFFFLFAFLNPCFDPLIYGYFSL
A general note: Calcium flux is commonly read through the fluorescence of an indicator in the cells.

For experiment [4], the target named is KiSS-1 receptor (Homo sapiens) (UniProt Q969F8). Nature of the experiment: Human kisspeptin (KISS1R) small molecule agonists, calcium flux assay in KISS1R-HEK293 cells (AID 1920064; active = well fitted curve in the direction sought with a large enough effect in the repeat runs; an effect the other way counts as inactive or inconclusive). Summed up: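 After overnight (18 h) culture at 37 C/5% CO2, human KISS1R-HEK293 cells received calcium dye for 1 h, then test compound; emission at 540 nm (excitation 480 nm) was tracked for 3 min.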
KiSS-1 receptor (Homo sapiens), sequence (Q969F8 whole entry, looked up): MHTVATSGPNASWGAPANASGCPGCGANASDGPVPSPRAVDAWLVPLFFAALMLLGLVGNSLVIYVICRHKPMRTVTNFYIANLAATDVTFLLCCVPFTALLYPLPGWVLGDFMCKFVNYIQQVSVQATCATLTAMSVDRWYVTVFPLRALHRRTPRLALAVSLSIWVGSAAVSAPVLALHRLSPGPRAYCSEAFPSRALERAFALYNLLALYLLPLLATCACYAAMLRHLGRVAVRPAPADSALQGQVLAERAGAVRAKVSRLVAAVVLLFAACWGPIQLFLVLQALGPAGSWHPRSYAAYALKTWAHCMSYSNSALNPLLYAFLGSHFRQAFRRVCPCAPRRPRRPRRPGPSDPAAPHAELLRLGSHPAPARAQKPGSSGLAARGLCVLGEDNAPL

Experiment [5] is described as follows: G protein-coupled receptor (GPCR) small molecule agonists, calcium flux assay: HEK293 wild type cell line counter screen (AID 1920065). In short, it runs like this:
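Following 18 h incubation at 37 C/5% CO2, plates got calcium dye for 1 h; compounds, ATP or DMSO were then pinned in and fluorescence followed kinetically (480/540 nm).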

Experiment [6] is described as follows: p53 small molecule agonists, cell-based qHTS assay with human liver microsomes: qHTS cell viability counter screen (AID 1963579). Also: nearly all actives have a fitted effect of over 45% in size. In short, it runs like this:
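Metabolic activation used human liver microsomes and NADPH, both 0.5 mg/mL final, over 16 hours at 37 C on p53RE-bla cells (4,000/well). Cytotoxicity measured by CellTiter-Glo luminescence, 30 min at room temperature.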

Experiment [7] in a line: p53 small molecule agonists, cell-based qHTS assay with rat liver microsomes: qHTS cell viability counter screen (AID 1963580). Also: nearly all actives have a fitted effect of over 45% in size. Summed up: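 After the beta-lactamase ratio was read, CellTiter-Glo was added to the same wells and luminescence measured at 30 min; cells had been treated 16 h at 37 C with compounds, rat liver microsomes and NADPH (0.5 mg/mL final each).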
Experiment [8] in a line: p53 small molecule agonists, cell-based qHTS assay: qHTS cell viability counter screen (AID 1963581). Also: nearly all actives have a fitted effect of over 45% in size. Summed up: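 qHTS counter screen: 16 h compound exposure at 37 C of p53RE-bla HCT-116 cells (4,000 per well, seeded 5 h prior), cell viability by ATP luminescence.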
Experiment [9] concerns the target 5-hydroxytryptamine receptor 2A (Homo sapiens) (UniProt P28223). The experiment is described as follows: 5-hydroxytryptamine receptor 2A (HTR2A) small molecule antagonists, cell-based qHTS assay (AID 1963586). Also: nearly all actives have a fitted effect of over 45% in size. Also: potency is read from the fitted curve at half-maximal effect. Summed up:
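CHO cells stably expressing human HTR2A were plated for 18 h at 37 C, then loaded with calcium dye for 1 h. Compounds were preincubated 5 min at room temperature before DOI (4 nM solution) was added. Kinetic fluorescence was read for 3 min.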

For experiment [10] the target is unchanged. The experiment is described as follows: 5-hydroxytryptamine receptor 2A (HTR2A) small molecule agonists, cell-based qHTS assay (AID 1963587). Also: nearly all actives have a fitted effect of over 30% in size. In short, it runs like this:
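CHO cells stably expressing human HTR2A, plated 18 h, loaded with calcium dye 1 h at 37 C. Agonist mode: compounds added and intracellular calcium fluorescence recorded kinetically for 2 min at 1 sec intervals.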

The target of experiment [11] is Muscarinic acetylcholine receptor M1 (Homo sapiens) (UniProt P11229). The experiment is described as follows: Cholinergic receptor muscarinic 1 (CHRM1) small molecule agonists, cell-based qHTS assay (AID 1963589). Also: nearly all actives have a fitted effect of over 35% in size. Summed up:
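Kinetic fluorescence (1 s intervals) of calcium-sensitive dye in human M1 CHO cells after compound addition; cells pre-incubated 18 h at 37 C/5% CO2 and dye-loaded 1 h.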

Experiment [12] in a line: cAMP Responsive Elements (CRE) small molecule agonists, cell-based qHTS assay (AID 1963590). Summed up: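 Test agents in DMSO were incubated 3 h at 37 C/5% CO2 with CRE-bla HEK 293T cells seeded 18 h earlier; LiveBLAzer B/G FRET substrate was added and read after 2 h at room temperature.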
For experiment [13], the target named is Beta-2 adrenergic receptor (Homo sapiens) (UniProt P07550). The experiment is described as follows: Adrenergic beta2 receptor (ADRB2) small molecule antagonists, cell-based qHTS assay (AID 1963592). Also: series mostly up to about 92 µM; nearly all actives have a fitted effect of over 50% in size. In short, it runs like this:
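Assay format: CHO-ADRB2 cells, 18-20hr seeding at 37C/5% CO2, then compound plus 1nM isoproterenol agonist mix for 0.5hr RT. Homogeneous time-resolved fluorescence cAMP detection after 1hr, expressed as 665/615 nm ratio.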

Experiment [14] concerns the target D(2) dopamine receptor (Homo sapiens) (UniProt P14416). The experiment is described as follows: Dopamine D2 receptor (DRD2) small molecule antagonists, cell-based qHTS assay (AID 1963595; active = well fitted inhibition curve with a large enough effect in the signal ratio in the repeat runs, with a control signal flat; the % refers to the signal ratio). Summed up:
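Antagonism was scored as restored cAMP in HEK293-DRD2 cells. These cells were stimulated with 200 nM NKH477 and 12 nM quinpirole for 30 min at room temperature, in the presence of 0.1 mM Ro20-1724.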

A short description of experiment [15]: cAMP Responsive Elements (CRE) small molecule antagonists, cell-based qHTS assay (AID 1963591; active = well fitted inhibition curve with a large enough effect in the signal ratio in the repeat runs, not every such curve was filed as active; the % refers to the signal ratio). Summed up: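 Reporter line CRE-bla HEK 293T in dialyzed-FBS DMEM; cells preincubated 18 h, treated 3 h with compound plus NKH477 (0.25 uM final); LiveBLAzer FRET, 2 h RT.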
Experiment [16] addresses Beta-2 adrenergic receptor (Homo sapiens) (UniProt P07550). Nature of the experiment: Adrenergic beta2 receptor (ADRB2) small molecule agonists, cell-based qHTS assay (AID 1963593).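 Also: CHO cells stably overexpressing human ADRB2.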 In short, it runs like this:
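CHO cells stably over-expressing ADRB2 were plated overnight at 37C, then dosed with compounds plus a stimulation mix containing 100uM IBMX and 25uM Ro-20-1724 for 0.5hr at room temperature. cAMP was measured by HTRF competition, 1hr.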

For experiment [17], the target named is D(2) dopamine receptor (Homo sapiens) (UniProt P14416). The experiment is described as follows: Dopamine D2 receptor (DRD2) small molecule agonists, cell-based qHTS assay (AID 1963594). Also: nearly all actives have a fitted effect of over 35% in size. Summed up: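 HEK293 cells stably expressing human DRD2, pre-treated with PDE inhibitor Ro20-1724 (0.1 mM final) and compound 10 min at room temperature, then stimulated with NKH477 (200nM […]) for 30 min. cAMP read by HTRF (665/620 nm).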
D(2) dopamine receptor (Homo sapiens), sequence (P14416 whole entry, looked up): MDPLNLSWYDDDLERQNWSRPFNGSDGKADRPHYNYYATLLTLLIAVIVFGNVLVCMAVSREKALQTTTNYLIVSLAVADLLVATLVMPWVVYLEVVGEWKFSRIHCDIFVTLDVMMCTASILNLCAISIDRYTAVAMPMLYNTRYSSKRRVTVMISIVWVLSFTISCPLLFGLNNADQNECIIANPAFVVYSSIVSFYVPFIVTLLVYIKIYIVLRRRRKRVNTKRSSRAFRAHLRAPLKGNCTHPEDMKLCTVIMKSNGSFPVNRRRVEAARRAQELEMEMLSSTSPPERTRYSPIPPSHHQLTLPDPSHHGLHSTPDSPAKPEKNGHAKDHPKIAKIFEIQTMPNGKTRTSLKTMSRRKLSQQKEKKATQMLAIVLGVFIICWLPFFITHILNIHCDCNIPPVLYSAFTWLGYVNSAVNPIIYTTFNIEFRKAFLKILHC

The target of experiment [18] is Muscarinic acetylcholine receptor M1 (Homo sapiens) (UniProt P11229). The experiment is described as follows: Cholinergic receptor muscarinic 1 (CHRM1) small molecule antagonists, cell-based qHTS assay (AID 1963588). Also: nearly all actives have a fitted effect of over 40% in size. In short, it runs like this:
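Compounds were tested at 15 concentrations in three independent runs. Dye-loaded CHRM1-CHO cells were exposed 5 min at room temperature before stimulation by acetylcholine added at 50nM. Intracellular calcium was read kinetically on FDSS for 3 min.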

The structures appear in SMILES notation. A number with no mark means an inactive call. Results filed as inconclusive are left out. Calls of active or inactive are those of the source. Unless noted, calls follow the shape of the full dose curve.

Beta-2 adrenergic receptor (Homo sapiens), sequence (P07550 whole entry, looked up): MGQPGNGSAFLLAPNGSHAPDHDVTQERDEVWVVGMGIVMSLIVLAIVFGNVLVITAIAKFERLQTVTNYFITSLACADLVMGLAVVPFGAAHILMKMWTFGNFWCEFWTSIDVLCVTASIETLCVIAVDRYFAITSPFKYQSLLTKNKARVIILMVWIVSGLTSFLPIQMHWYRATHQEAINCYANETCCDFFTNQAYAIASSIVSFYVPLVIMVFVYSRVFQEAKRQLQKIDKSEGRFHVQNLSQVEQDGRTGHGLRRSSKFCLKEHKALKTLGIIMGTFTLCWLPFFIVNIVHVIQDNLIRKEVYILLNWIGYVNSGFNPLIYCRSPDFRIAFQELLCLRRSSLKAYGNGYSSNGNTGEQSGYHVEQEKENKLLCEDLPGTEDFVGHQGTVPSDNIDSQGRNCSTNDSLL
Muscarinic acetylcholine receptor M1 (Homo sapiens), sequence (P11229 whole entry, looked up): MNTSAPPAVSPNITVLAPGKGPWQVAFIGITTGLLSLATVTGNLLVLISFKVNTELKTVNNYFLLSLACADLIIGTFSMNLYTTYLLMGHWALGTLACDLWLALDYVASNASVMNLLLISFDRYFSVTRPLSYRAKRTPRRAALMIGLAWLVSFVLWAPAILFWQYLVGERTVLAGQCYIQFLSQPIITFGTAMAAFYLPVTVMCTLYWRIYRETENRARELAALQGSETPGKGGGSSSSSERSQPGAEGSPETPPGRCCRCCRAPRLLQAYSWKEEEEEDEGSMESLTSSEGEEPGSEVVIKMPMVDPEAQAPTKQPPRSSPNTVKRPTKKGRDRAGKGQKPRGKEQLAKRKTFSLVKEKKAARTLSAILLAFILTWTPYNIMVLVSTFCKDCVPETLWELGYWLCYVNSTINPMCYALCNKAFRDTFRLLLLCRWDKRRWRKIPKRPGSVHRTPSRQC
5-hydroxytryptamine receptor 2A (Homo sapiens), sequence (P28223 whole entry, looked up): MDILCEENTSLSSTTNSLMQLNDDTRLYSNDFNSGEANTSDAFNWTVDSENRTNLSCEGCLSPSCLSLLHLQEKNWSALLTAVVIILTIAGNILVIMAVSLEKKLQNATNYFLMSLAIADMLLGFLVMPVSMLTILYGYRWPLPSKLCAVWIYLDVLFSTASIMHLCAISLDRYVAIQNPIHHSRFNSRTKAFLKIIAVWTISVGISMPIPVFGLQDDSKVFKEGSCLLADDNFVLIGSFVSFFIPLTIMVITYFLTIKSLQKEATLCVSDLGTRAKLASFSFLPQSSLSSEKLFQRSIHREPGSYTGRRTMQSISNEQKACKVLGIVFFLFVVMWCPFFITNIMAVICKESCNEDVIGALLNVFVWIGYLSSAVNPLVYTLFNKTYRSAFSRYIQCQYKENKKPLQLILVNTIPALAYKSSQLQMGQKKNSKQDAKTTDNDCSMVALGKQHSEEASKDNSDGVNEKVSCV

Regarding `OCCN1CCOCC1`, the Potency entry in experiment [1], in experiment [2], in experiment [3], in experiment [4], in experiment [5] and in [6] was “inactive” in each case. Also, the Potency entry in [7], in experiment [8], in [9], in experiment [10], in experiment [11] and in experiment [12] was “inactive” throughout. The Potency entry in experiment [13] and in experiment [14] was “inactive” in each case.

In the case of `CC1=NN(c2cccc(S(=O)(=O)O)c2)C(=O)C1`, the Potency result in experiment [1], in [2], in experiment [3], in [4], in experiment [5] and in experiment [6] was “inactive” in each case. Moreover, the Potency result in [7], in [8], in [9], in [10], in experiment [11] and in [12] was “inactive” throughout. Moreover, the Potency result in [15], in [13], in experiment [16], in experiment [17] and in [14] was “inactive” throughout.

Consider `N#Cc1ccccc1C#N`, for which the Potency entry in experiment [1], in [2], in experiment [3], in experiment [4], in experiment [5] and in experiment [6] was “inactive” in each case. Also, the Potency result in [7], in experiment [8], in experiment [9], in experiment [10], in [11] and in experiment [12] was “inactive” in each case. Also, the Potency entry in experiment [15], in experiment [13], in experiment [16], in experiment [17] and in [14] was “inactive” throughout.

On to `CCOC(=O)OCC`, for which the Potency entry in experiment [1], in experiment [2], in experiment [3], in experiment [4], in experiment [5] and in experiment [6] was “inactive” throughout. Moreover, the Potency entry in [7], in [8], in [9], in [10], in experiment [18] and in [12] was “inactive” each time. Further, the Potency entry in [15] and in experiment [17] was “inactive” in each case.

As to `O=C(c1ccc(O)c(O)c1)c1ccc(O)cc1O`, the Potency entry in experiment [1], in [2], in experiment [3], in experiment [4], in experiment [5] and in experiment [6] was “inactive” throughout. Besides, the Potency result in [7], in experiment [8], in [10], in experiment [18] and in experiment [13] was “inactive” in each case. For the same compound, the Potency in experiment [9] is 47.1 µM (active).

As for `CCOc1ccc(NC(=O)CC(C)=O)cc1`, the Potency result in [1], in experiment [2], in experiment [3], in experiment [4], in experiment [5] and in experiment [6] was “inactive” each time. Further, the Potency entry in [7], in [8], in experiment [9], in [10], in experiment [18] and in experiment [12] was “inactive” in each case. The Potency entry in experiment [13], in experiment [17] and in [14] was “inactive” each time.

For the compound `Nc1cc(Cl)cc(S(=O)(=O)O)c1O`, the Potency result in [1], in experiment [2], in [3], in experiment [4], in [5] and in [6] was “inactive” in each case. Besides, the Potency result in experiment [7], in [8], in experiment [9], in [10], in [18] and in [12] was “inactive” throughout. In addition, the Potency result in experiment [15] and in experiment [17] was “inactive” each time.

Regarding `CCCCCCCC/C=C\CCCCCCCC(=O)OCC`, the Potency result in experiment [1], in experiment [2], in experiment [3], in experiment [4], in [5] and in experiment [6] was “inactive” each time. Further, the Potency result in experiment [7], in experiment [8], in [9], in experiment [10], in experiment [18] and in experiment [11] was “inactive” each time. Also, the Potency result in [13], in experiment [17] and in [14] was “inactive” each time.
